8 compounds from PubChem BioAssay (NCI) can be followed below.

“And” between values parts separate entries of the source, which are not always exact repeats. Identical values can stand only once. About 83,000 compounds went through this panel and 20% of them were active in at least one assay; those are over-represented in the sample as a whole.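 Growth was measured after 48 h exposure to one concentration of compound in 96-well plates. Values under 10 count as active.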 Values without a mark were called inactive. The source made the active and inactive calls.

Test systems include DU-145 prostate; K-562 leukemia; MDA-MB-231 breast; RXF 393 renal; SF-268 CNS; SF-539 CNS; UACC-257 melanoma; M14 melanoma; HCT-15 colon; HT29 colon; SNB-75 CNS; SNB-19 CNS; U251 CNS; PC-3 prostate; SK-MEL-5 melanoma; UACC-62 melanoma; LOX IMVI melanoma; SK-MEL-28 melanoma; MALME-3M melanoma; SF-295 CNS.
Holding throughout (assay): NCI-60 one-dose screen, 48 h (100 = growth as untreated, 0 = no growth, -100 = all killed)
Common to all, as to conditions: 10 µM unless noted

In the case of `CCCCCCCCCCNC(=O)CI`, the growth with DU-145 prostate is 99.1%; in the assay with K-562 leukemia it was 0.309% (active); with MDA-MB-231 breast it was 9.39% (active); with RXF 393 renal it was -86.5% (active); in the assay with SF-268 CNS, 37.1%; with SF-539 CNS, 39.1%. Also, the growth is 66.3% in the assay on UACC-257 melanoma; -24.8% (active) in the assay on M14 melanoma; 14% with HCT-15 colon; -54.9% (active) with HT29 colon; -30.7% (active) in the assay on SNB-75 CNS; 89.2% in the assay with SNB-19 CNS. Besides, the growth was 14.3% in the assay with U251 CNS; -39.8% (active) with PC-3 prostate; 3.04% (active) in the assay with SK-MEL-5 melanoma; 59.4% in the assay on UACC-62 melanoma; -73.2% (active) in the assay on LOX IMVI melanoma; 58.4% with SK-MEL-28 melanoma.

For `Cc1ccc(S(=O)(=O)c2ccccc2)cc1`, the growth in the assay with DU-145 prostate is 26.3%; in the assay on K-562 leukemia it was 23.2%; in the assay on MALME-3M melanoma, 66.6%; in the assay on MDA-MB-231 breast it was 50%; with RXF 393 renal it was 39.3%; in the assay on SF-268 CNS it was 47.9%. The growth with SF-295 CNS was 2.7% (active); with SF-539 CNS it was 28.7%; with UACC-257 melanoma, 8.5% (active); with M14 melanoma it was 15.4%; in the assay with HCT-15 colon, 30.5%; with HT29 colon, 6.22% (active). The growth with SNB-75 CNS was -19.3% (active); with SNB-19 CNS it was 43.4%; in the assay with U251 CNS it was 17.2%; in the assay on PC-3 prostate it was 30.7%; with UACC-62 melanoma it was 63.4%; in the assay with SK-MEL-28 melanoma, 59.6%.

For the compound `O=CN1CCCCC1`, the growth in the assay with DU-145 prostate was 114%; in the assay on K-562 leukemia it was 104%; in the assay with MALME-3M melanoma, 103%; with MDA-MB-231 breast, 104%; in the assay with SF-268 CNS, 105%; in the assay with SF-295 CNS, 97.8%. The growth in the assay on SF-539 CNS is 99.8%; with UACC-257 melanoma, 104%; in the assay with M14 melanoma, 121%; with HCT-15 colon it was 106%; with HT29 colon it was 108%; with SNB-75 CNS, 94.3%. The growth is 107% in the assay with SNB-19 CNS; 110% in the assay with U251 CNS; 106% in the assay with PC-3 prostate; 96.6% in the assay with LOX IMVI melanoma; 110% in the assay with SK-MEL-28 melanoma.

As for `O=C1CSC2=NCCN12`, the growth in the assay with DU-145 prostate is 111% and 107%; with K-562 leukemia, 74.2% and 76.4%; in the assay with MALME-3M melanoma it was 91.7% and 120%; with MDA-MB-231 breast, 104% and 103%; in the assay on RXF 393 renal it was 81.5% and 98.4%; with SF-268 CNS, 97.4% and 96.9%. Further, the growth was 102% and 81% in the assay with SF-295 CNS; 94.3% and 91.7% in the assay on SF-539 CNS; 71.9% and 103% with UACC-257 melanoma; 90.1% and 91.6% with M14 melanoma; 107% and 97.2% in the assay on HCT-15 colon; 96.4% and 91.5% in the assay with HT29 colon. In addition, the growth in the assay with SNB-75 CNS was 87.5% and 83.3%; in the assay with SNB-19 CNS, 101% and 112%; in the assay with U251 CNS, 88.7% and 91.1%; in the assay on PC-3 prostate it was 102% and 121%; in the assay on UACC-62 melanoma, 87.1%; in the assay on SK-MEL-28 melanoma, 78.5% and 85.8%.

Turning to `N#CC(C#N)N=Nc1cc(Cl)ccc1Cl`, the growth was 111% with DU-145 prostate; 95.3% in the assay on K-562 leukemia; 91.7% in the assay with MDA-MB-231 breast; 115% in the assay on RXF 393 renal; 95% in the assay with SF-268 CNS; 99.8% with SF-539 CNS. Also, the growth with UACC-257 melanoma is 92%; with M14 melanoma, 98.5%; with HCT-15 colon, 101%; in the assay with HT29 colon, 101%; with SNB-75 CNS, 74.8%; with SNB-19 CNS, 93.6%. In addition, the growth was 96.6% in the assay with U251 CNS, 106% with PC-3 prostate, 99.1% in the assay with UACC-62 melanoma and 109% with SK-MEL-28 melanoma.

For `OCCN1CCCCCCC1`, the growth in the assay on DU-145 prostate is 113%; with K-562 leukemia, 105%; in the assay on MALME-3M melanoma, 96%; in the assay with MDA-MB-231 breast, 99.5%; with RXF 393 renal, 100%; in the assay with SF-268 CNS, 107%. In addition, the growth is 95.9% with SF-295 CNS; 98.7% with SF-539 CNS; 92.3% in the assay with M14 melanoma; 91.4% in the assay with HCT-15 colon; 106% with HT29 colon; 115% in the assay with SNB-75 CNS. Further, the growth is 101% in the assay on SNB-19 CNS; 93.5% in the assay on PC-3 prostate; 102% with SK-MEL-5 melanoma; 101% in the assay with UACC-62 melanoma; 103% with LOX IMVI melanoma; 104% in the assay with SK-MEL-28 melanoma.

With `Cn1cnc([N+](=O)[O-])c1Sc1ncn[nH]1`, the growth in the assay with DU-145 prostate was 108%; in the assay with K-562 leukemia, 137%; in the assay with MALME-3M melanoma, 91.6%; in the assay with MDA-MB-231 breast, 106%; with RXF 393 renal, 26.1%; in the assay on SF-268 CNS, 106%. Further, the growth with SF-295 CNS was 116%; in the assay on SF-539 CNS it was 103%; with UACC-257 melanoma, 4.36% (active); with M14 melanoma, 95.9%; with HCT-15 colon, 107%; with HT29 colon it was 104%. Further, the growth in the assay on SNB-75 CNS is 85.6%; in the assay on SNB-19 CNS it was 111%; in the assay with U251 CNS, 108%; in the assay with UACC-62 melanoma, 108%; in the assay on SK-MEL-28 melanoma it was 104%.

Consider `Brc1ccc(SSc2ccc(Br)cc2)cc1`, for which the growth in the assay on DU-145 prostate was 93.6%; in the assay with K-562 leukemia, 89.9%; with MALME-3M melanoma it was 74.8%; in the assay with RXF 393 renal, 74.6%; in the assay on SF-268 CNS, 58.9%; with SF-295 CNS, 52.2%. Also, the growth in the assay with SF-539 CNS was 56.1%; in the assay with UACC-257 melanoma it was 97.7%; in the assay on M14 melanoma, 68.7%; in the assay with HCT-15 colon it was 77.3%; in the assay with HT29 colon, 97.2%; with SNB-75 CNS, 77.2%. For the same compound, the growth is 87.9% in the assay on SNB-19 CNS; 65.8% in the assay with U251 CNS; 39.7% with PC-3 prostate; 54.7% in the assay on SK-MEL-5 melanoma; 96.9% with UACC-62 melanoma; 97.6% in the assay on SK-MEL-28 melanoma.
